CtBP-E1A inh – CtBP/E1A binding inhibition. activity change, % (test concentration not listed). AlphaScreen GST-E1A/His-CtBP binding, 1536-well; active compounds read low. 0.49% of 340,000 active; in the data active = activity change below about -65%; inconclusive = mostly about -30% to -63%
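Homogeneous bead-based format: GST-tagged E1A captured on glutathione donor beads, His-tagged CtBP on nickel acceptor beads; compounds precede bead addition by 2 h at 37 °C.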
VP16 counter – Gal4-VP16 reporter inhibition counter-screen. 3.5% of 310,000 active. Potency, µM (doses to about 53.6 µM), usual class: inhibitors. Drosophila S2 Gal4-VP16 UAS-luciferase, luminescence, 20 h;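 note: Gal4-VP16 expression switched on by copper sulfate through the metallothionein promoter; nearly all actives have a fitted effect of over 50% in size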
Six1-Eya2 inh – inhibitors of human Six1/Eya2 interaction. AlphaScreen GST-Six1/His-Eya2 binding, biochemical; active compounds read low. 0.56% of 360,000 active. Q15475+O00167. activity change, % (concentration not given with the values); in the data active = activity change below about -65%; inconclusive = mostly about -30% to -63%
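Homogeneous AlphaScreen proximity assay pairing GST-Six1 with His-tagged Eya2 (added as 5X mix: 250 nM and 500 nM) in 50 mM Tris pH 8.0, 300 mM NaCl, 1 mM TCEP. Glutathione donor and nickel acceptor beads; 1 h, 37 °C, dark.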
p53 reactivation – re-activators of mutant p53 | H1299 p53-A138V BP100-luciferase reporter, luminescence, 24 h | Potency, µM (titrated, usually from 92.2 µM), usual class: activators | 0.063% of 320,000 active; note: nearly all actives have a fitted effect of over 45% in size
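p53-null H1299 cells stably carrying temperature-sensitive p53-A138V and a BP100-luciferase reporter were pinned with compounds (4-point, 1:5 series) and held 24 hrs at 37 deg C. Luminescence was read 10 min after detection reagent.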
RORgamma inh – blocks mouse ROR gamma transcriptional activity; P51450; Drosophila S2 Gal4-RORgamma UAS-luciferase reporter, 20 h; Potency, µM (titrated, usually from 53.6 µM), most hits filed as inhibitors; 5.4% of 310,000 active; AID 2551; note: nearly all actives have a fitted effect of over 60% in size
Target sequence (P51450 whole entry, looked up, the tested form may be a part): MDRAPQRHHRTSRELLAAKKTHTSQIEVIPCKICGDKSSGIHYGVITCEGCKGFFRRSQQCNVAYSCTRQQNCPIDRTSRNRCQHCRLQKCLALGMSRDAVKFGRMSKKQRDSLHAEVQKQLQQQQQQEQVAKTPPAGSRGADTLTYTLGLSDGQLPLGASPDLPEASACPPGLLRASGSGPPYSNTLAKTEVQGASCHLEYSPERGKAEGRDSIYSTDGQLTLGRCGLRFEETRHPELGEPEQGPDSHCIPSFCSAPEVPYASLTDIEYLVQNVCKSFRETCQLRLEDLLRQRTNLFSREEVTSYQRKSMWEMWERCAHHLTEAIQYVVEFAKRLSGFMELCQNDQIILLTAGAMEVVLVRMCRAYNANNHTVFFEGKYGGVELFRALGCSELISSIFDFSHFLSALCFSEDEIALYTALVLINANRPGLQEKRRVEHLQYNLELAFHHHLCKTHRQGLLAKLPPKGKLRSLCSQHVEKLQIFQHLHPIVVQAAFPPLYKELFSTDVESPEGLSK
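A Gal4/UAS one-hybrid system in insect cells: metallothionein-promoter Gal4–ROR gamma fusion plus Photinus luciferase reporter. Copper sulfate 700 uM final, 20 hr ambient incubation, luminescent detection after 10 min with reagent.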
Of the large screens only hits and unclear results are named; the others gave an inactive call. Rows were chosen to be rich in hits. Some 5.4% of all compounds tested hit in one or more screens of this group. Unless noted, calls come from the whole dose curve; as a rule, active = well fitted curve in the direction sought with a large enough effect; inconclusive = small, poorly fitted or top-dose-only effect, or another doubt; inactive = no such curve, though single readings can be large; an effect the other way counts as inactive or inconclusive.

CC(=O)Oc1ccc2c(c1)OC(c1ccccc1)CC21CC(C)(C)NC(=S)N1 (stereo unspecified)	VP16 counter inconclusive, RORgamma inh 10µM
Cc1ccc(O)c(NC(=S)NC(=O)c2ccccc2Cl)c1	VP16 counter 13µM, RORgamma inh 3.5µM
O=C1C(Nc2ccccc2)=C(N2CCCCC2)C(=O)c2ccccc21	none
CCOc1ccccc1/C=N/NC(=O)c1nnn(-c2nonc2N)c1CN1CCCCCC1	none (no result: VP16 counter, p53 reactivation, RORgamma inh)
CC(=O)c1ccc(Sc2nnnn2-c2ccccc2)c([N+](=O)[O-])c1	VP16 counter 11µM, RORgamma inh 8.9µM
O=C1CC(Sc2ncccn2)C(=O)N1c1ccccc1C(F)(F)F (stereo unspecified)	VP16 counter 7.08µM, RORgamma inh 4.47µM
COc1ccc(OC)c(CN2CCN(C(=O)CN3C(=O)NC4(CCCC4)C3=O)CC2)c1	none (no result: VP16 counter, RORgamma inh)
CNC(=S)N/N=C/c1cn(CCOc2ccccc2OC)c2ccccc12	VP16 counter 1µM, RORgamma inh 0.89µM
COc1ccc(C=C2C(=O)c3ccccc3C2=O)cc1O	VP16 counter inconclusive, RORgamma inh inconclusive
CC(=O)c1ccc(NC(=S)N2CCN(c3ccccn3)CC2)cc1	none
CCC(=O)O[C@@H](OP(=O)(CCCCc1ccccc1)CC(=O)N1C[C@H](C2CCCCC2)C[C@H]1C(=O)O)C(C)C (stereo partly specified)	none (no result: CtBP-E1A inh, Six1-Eya2 inh, p53 reactivation)
CCCN1C(=O)/C(=C2/C=Cc3ccccc3N2CC)SC1=S	CtBP-E1A inh -76, Six1-Eya2 inh -76
Cc1cccc(N2CCN(C(=O)CCNS(=O)(=O)c3cccs3)CC2C)c1 (stereo unspecified)	VP16 counter inconclusive
COC(=O)N/N=C/c1cc(N=Nc2ccccc2)ccc1O	VP16 counter inconclusive, RORgamma inh 1.1µM
O=c1[nH]c2ccc(Cl)cc2c(-c2ccccc2)c1CN1CCOCC1	CtBP-E1A inh -81, Six1-Eya2 inh -73
CCOc1ccc(/C=C2\SC(=S)N(CCC(=O)O)C2=O)cc1	RORgamma inh 1.1µM
CC(/C=C/c1ccc(N(C)C)cc1)=N/N=C1/NC(=O)CC(C(=O)Nc2ccc(Cl)cc2)S1 (stereo unspecified)	CtBP-E1A inh inconclusive, VP16 counter 8.9µM, Six1-Eya2 inh inconclusive, p53 reactivation inconclusive, RORgamma inh 2.5µM
CN(C1=C(N2CCCCC2)C(=O)c2ccccc2C1=O)c1ccccc1	Six1-Eya2 inh -83
Cc1ccc(OCCn2cc(/C=N/NC(=O)c3ccncc3)c3ccccc32)cc1	VP16 counter 11.2µM, RORgamma inh 5.01µM
Cc1ccc(S(=O)(=O)NCc2ccccn2)c(C)c1	RORgamma inh inconclusive (no result: p53 reactivation)
COc1ccc(/C=N/Nc2ccc(C(=O)O)cc2)cc1Br	RORgamma inh 39.8µM
CCOc1ccccc1C=NNC(=O)C1CC1	none (no result: VP16 counter, p53 reactivation, RORgamma inh)
Cc1c(C)n(CCc2ccccc2)c2ncnc(NN)c12	VP16 counter inconclusive, p53 reactivation inconclusive
O=C(Nc1ccccc1)C1COc2ccccc2O1 (stereo unspecified)	none (no result: p53 reactivation)
Cc1ccc(C)c2sc(NC(=O)c3ccc(N4C(=O)CCC4=O)cc3)nc12	RORgamma inh 0.199µM
COCCNC(=S)NC1CC2CCCC(C1)N2Cc1cccs1 (stereo unspecified)	RORgamma inh inconclusive
Cc1cc(C(=O)Nc2ccc3ccccc3c2)c(C)o1	VP16 counter inconclusive, p53 reactivation 25µM, RORgamma inh 8.9µM
Cc1ccccc1C	none (no result: CtBP-E1A inh, Six1-Eya2 inh, p53 reactivation)
CCc1ccc(C(=O)N/N=C/c2cccc3ccccc23)nc1	VP16 counter inconclusive, p53 reactivation 32µM, RORgamma inh inconclusive
Cc1ccc(-c2cnc3n2CCCCC3)cc1	RORgamma inh 3.5µM (no result: CtBP-E1A inh)
CC1=C(c2ccc(NN=C(C#N)C#N)cc2)NNC(=O)C1	VP16 counter inconclusive, RORgamma inh 22µM (no result: CtBP-E1A inh, Six1-Eya2 inh, p53 reactivation)
O=c1c2c(nc3cc(-c4ccc(Cl)cc4)[nH]n13)CCS2	none
CCN(CC)Cc1c(C(=O)N/N=C/c2cccs2)nnn1-c1nonc1N	RORgamma inh inconclusive
O=[N+]([O-])c1cc(O)c2ncccc2c1	CtBP-E1A inh -94, Six1-Eya2 inh -83, RORgamma inh 0.89µM
CCC(C)Sc1cc(-c2nc3ccccn3c2NC2CCCCC2)ccc1OC (stereo unspecified)	none (no result: VP16 counter, RORgamma inh)
CC1CCN(CCCNC(=O)c2ccc3c(Cl)c4c(nc3c2)CCCC4)CC1	none
Cc1cc(=O)[nH]c(-n2nc(C)cc2C)n1	VP16 counter 3.16µM, RORgamma inh 1.58µM

Screens from PubChem.
